Screening results deposited in PubChem BioAssay by National Center for Advancing Translational Sciences (NCATS).
In the library only some 21% were active in any assay of this set; here they are far more common.
Shiga toxin inh = A qHTS for Small Molecule Inhibitors of Shiga Toxin; Vero cells, Shiga toxin protein synthesis inhibition reporter; inhibition, % at 38.7 µM; 290,000 tested, 9.2% active; in the data active means inhibition mostly above about 28%, no sharp cut-off; inactive means mostly below about 43%; further: 0% is about no effect
Cycloheximide cs = Cycloheximide Counterscreen for Small Molecule Inhibitors of Shiga Toxin; cell reporter, cycloheximide protein synthesis inhibition counterscreen; max response, %; 300,000 tested, 12% active; AID 2314, 2010; in the data active means max response mostly above about 13%, no sharp cut-off; inactive means mostly below about 14%; further: read at 38.3 µM for the half of the compounds with a filed dose; 0% is about no effect
Pf growth 48h = Primary qHTS for delayed death inhibitors of the malarial parasite plastid, 48 hour incubation. P. falciparum luciferase growth in erythrocytes, 48 h. Potency, µM (doses to about 28.7 µM), inactives show at the top dose activity change, negative = inhibition, actives largely listed as inhibitors. 310,000 tested, 5.9% active. AID 504832, 2011; further: potency means the concentration at half of the fitted maximal effect; on the % scale 0 is the no-effect control and ±100 the full control effect
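Growth was read as firefly luciferase luminescence after a 48 h, 37 C, 5% CO2 exposure of compounds to reporter-bearing P. falciparum cultures (0.1% parasitemia, 2% hematocrit final) in Albumax-supplemented RPMI 1640.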
Pf growth 96h = Primary qHTS for delayed death inhibitors of the malarial parasite plastid, 96 hour incubation; P. falciparum luciferase reporter growth, 96 h; 320,000 tested, 6.9% active; Potency, µM (titrated, usually from 28.7 µM), inactives show top-dose activity change, negative = inhibition, usual class: inhibitors; further: potency means the concentration at half of the fitted maximal effect; on the % scale 0 is the no-effect control and ±100 the full control effect
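Parasite growth measured via integrated firefly luciferase reporter in P. falciparum. Infected erythrocytes at 2% hematocrit, 0.05% parasitemia final were treated 96 hours at 37 C under 5% CO2, and luminescence was read.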
* hit, by the source's call; u = inconclusive; x = not tested or not shown. Unless noted, the call rests on the fitted dose curve; in most records, active means well fitted inhibition curve with a large enough effect; inconclusive means small, poorly fitted or top-dose-only effect, or another doubt; inactive means no such curve, though single readings can be large or run the other way.

SMILES | Shiga toxin inh | Cycloheximide cs | Pf growth 48h | Pf growth 96h
CCC(Oc1ccc(Br)cc1)C(=O)N1CCN(c2ncccn2)CC1 (stereo not drawn) | -6 | 1 | -7% | 22%
CC1CCCCN1CCCNC(=O)c1ccc2nc(N3CCCCC3)sc2c1 (stereo not drawn) | 15 | 3 | 1% | u
CCC(CC)c1nnc(NC(=O)C2COc3ccccc3O2)s1 (stereo not drawn) | 67* | 36* | 162% | 154%
O=C(Cn1nnc2ccccc21)OCC(=O)c1ccc(Cl)c(Cl)c1 | 8 | -3 | u | x
Cc1ccc(N2C(=O)N(CC(=O)N3CCOCC3)C(=O)C2C)cc1 (stereo not drawn) | 13 | 8 | 5% | 10%
O=C(COc1ccc(Cl)cc1)Nc1cc2c3c(c1)CC(=O)N3CCC2 | x | x | -12% | u
Cc1cccc(-c2nsc(SCC(=O)NCc3ccco3)n2)c1 | 9 | 23* | 39% | -25%
O=C(NC(Cc1ccccc1)C(=O)O)c1ccco1 (stereo not drawn) | -3 | -2 | 4% | u
Cc1csc(/N=C/c2ccc([N+](=O)[O-])cc2)n1 | -1 | -2 | 1% | 19%
C[C@@H](NC(=O)[C@@H]1Cc2ccccc2CN1)C(=O)Nc1ccc2c(c1)OCO2 | 10 | 17* | 45% | u
COc1cccc2cc(C(=O)CS(=O)(=O)c3ccc(C)cc3)c(=O)oc12 | 19 | -3 | 4% | 4.7µM*
CC1CCN(c2oc(-c3ccc(F)cc3)nc2C#N)CC1 | 62* | 41* | 51% | 24%
Cc1cccc(CN2CCC(n3nccc3NC(=O)CCCc3ccccc3)CC2)n1 | -5 | -5 | -24% | 23%
O=C(Nc1nc2cc3c(cc2s1)OCO3)c1cccc(N2C(=O)CCC2=O)c1 | 50* | 25* | 61% | 66%
COc1ccccc1C(=O)NCC(c1cccs1)N1CCc2ccccc21 (stereo not drawn) | x | x | 12µM* | 3.7µM*
C#CCOCCOCCOCCNc1nc(N2CCN(C(=O)[C@H]([C@@H](C)O)n3cc(CCCCN)nn3)CC2)nc(N2CCN(C(=O)[C@H](CCCCN)n3cc(CCC(=O)O)nn3)CC2)n1 | x | x | -12% | 85%
COc1cccc(C2=NOC(C(=O)N3CCOCC3)C2)c1 (stereo not drawn) | 141* | 63* | 159% | 1.7µM*
Cc1noc(C)c1-c1nc(CSc2ccccc2)no1 | 29 | 21* | 39% | 31%
Cc1ccc(S(=O)(=O)NCC(=O)N2CCc3ccccc3C2)cc1 | -7 | 1 | u | u
Cn1c(NC(=O)/C=C\c2ccccc2)cc(=O)n(C)c1=O | 80* | 36* | 113% | 77%
COC(=O)c1c(-c2cccs2)csc1NC(=O)c1cccnc1 | 60* | 37* | 6% | -7%
COc1ccccc1N1CCN(C(=O)CCNC(=O)c2ccco2)CC1 | x | x | 43% | 37%
COc1ccc(N(CC(=O)N2CCc3ccccc3C2)S(C)(=O)=O)cc1Cl | -10 | 1 | -6% | u
O=C(Nc1nc(-c2ccccc2)cs1)c1cccc([N+](=O)[O-])c1C(=O)O | -4 | 1 | -1% | 24%
COc1ccc(CNC(=O)C2CCN(S(=O)(=O)c3cccc4cccnc34)CC2)cc1 | -18 | -3 | -7% | -5%
SMILES | Shiga toxin inh | Cycloheximide cs | Pf growth 48h | Pf growth 96h
O=C(Nc1cccnc1N1CCOCC1)c1cc2ccccc2oc1=O | 47* | 26* | -5% | -16%
CSCCC(NC(=O)c1ccco1)C(=O)N1CCN(C(c2ccccc2)c2ccccc2)CC1 (stereo not drawn) | x | x | 8.3µM* | 2.1µM*
O=C(Nc1nnc(-c2ccc3c(c2)OCCO3)o1)C1CCCCC1 | 131* | 43* | 395% | 150%
CCSC1=C(C#N)C(c2cccc(Br)c2)CC(=O)N1 (stereo not drawn) | 4 | 6 | 6.6µM* | 13%
CCCNC(=O)Nc1nc2ccccc2s1 | 87* | 51* | 94% | 132%
CCCNC(=O)CS(=O)Cc1nc(-c2ccc(OC)cc2)oc1C (stereo not drawn) | -8 | -5 | x | 15µM*
CC(C)NC(=O)CSc1nnc(-c2ccc(F)cc2)c2ccccc12 | -15 | -2 | u | 3%
COc1ccc(NC(=O)c2cc(-c3ccc(OC)c(OC)c3)nc3ccccc23)c(OC)c1 | -5 | -3 | u | 10µM*
O=C(Nc1cccc(Cl)c1)c1cccnn1 | 25 | 22 | 20% | -6%
CCN1CCN(Cc2ccc(NC(=O)c3cc(NC(=O)c4cc5cccc(OC)c5o4)cc(OC)c3)cc2C(F)(F)F)CC1 | -25 | -8 | 0.83µM* | 0.29µM*
O=c1ccc(=O)n(-c2ccccc2)[nH]1 | 40 | -2 | 11% | 49%
COc1cccc(CNCC(O)(c2ccc(Cl)cc2)c2ccc(Cl)cc2)c1 | 57 | -4 | 6.6µM* | 1.3µM*
CC(C)(C)c1ccc(S(=O)(=O)/N=C2\C=C(NS(=O)(=O)c3ccccc3)C(=O)c3ccccc32)cc1 | -6 | 0 | -8% | 3%
O=C(Nc1c(Cl)cccc1Cl)c1ccc(-c2ccccc2)cc1 | 16 | 12 | 21% | -15%
Cc1cccc(CSc2nn3c(=O)c(C)nnc3s2)c1 | -11 | -6 | 10µM* | u
CCN(CC)CCn1c(NCc2ccco2)nc2ccccc21 | -12 | -2 | -16% | -37%
CCc1ccc2c(COC(=O)c3n[nH]c4ccccc34)cc(=O)oc2c1 | 94* | 46* | 1% | -6%
O=C(Cn1nnc(-c2ccc3c(c2)OCO3)n1)Nc1ccccc1C(=O)O | 41* | 31* | 28% | 16%
CN(C)c1cccc(C(=O)NNC(=O)NC2CCCCC2)c1 | -8 | 1 | -2% | 6.6µM*
Cc1ccc(C(=O)NNC(=O)c2ccc3ccccc3c2O)cc1 | 1 | 2 | 0% | 24%
N#Cc1c(N)nc(SCc2ccccc2)c(C#N)c1-c1ccco1 | 6 | 15* | u | 39%
Cc1cc(-c2nnc(CCC(=O)N(CC3CCC3)CC3CCCO3)o2)no1 (stereo not drawn) | 78* | 44* | -3% | -13%
Cc1ccc(S(=O)(=O)n2cnc(C)c2)cc1 | -4 | -2 | 4% | u
C/C(CC(=O)NC1CCCCC1)=N\NC(=O)c1ccccn1 | 64* | 39* | 80% | 10%
CCOC(=O)C1CCN(C(=O)c2cc(S(=O)(=O)N3CCCCCC3)ccc2OC)CC1 | x | x | u | 4.1µM*
CCN1CCN(CC(=O)Nc2nc3ccc(OC)cc3s2)CC1 | 4 | -3 | x | u
Cc1ccc(C(=O)C(C)OC(=O)Cn2cnc3c2c(=O)n(C)c(=O)n3C)cc1 (stereo not drawn) | x | x | u | 12%
Cc1cccn2c(N)c(-c3ccccc3)nc12 | 26 | 20* | 38% | u
Cc1cc(Cl)ccc1OCC(=O)Nc1ccccc1NS(=O)(=O)c1cccs1 | 23 | 23* | 11% | 2%
